Source: PubChem (National Center for Advancing Translational Sciences (NCATS))
Compounds with a hit are over-represented: about 12% of the library has one in this group of screens.
G9a inh: inhibitors of human histone lysine methyltransferase G9a | G9a H3K9 monomethylation, AlphaScreen, 2 h | Potency, µM (doses to about 102 µM), for the others: at the highest dose activity, negative = inhibition, most hits filed as inhibitors | 8.8% of 350,000 active | AID 504332; note: % is set by controls: 0 for no effect and ±100 for the full control effect; nearly all actives have a fitted effect of over 75% in size
Target sequence (Q96KQ7 913-1193 limits assumed): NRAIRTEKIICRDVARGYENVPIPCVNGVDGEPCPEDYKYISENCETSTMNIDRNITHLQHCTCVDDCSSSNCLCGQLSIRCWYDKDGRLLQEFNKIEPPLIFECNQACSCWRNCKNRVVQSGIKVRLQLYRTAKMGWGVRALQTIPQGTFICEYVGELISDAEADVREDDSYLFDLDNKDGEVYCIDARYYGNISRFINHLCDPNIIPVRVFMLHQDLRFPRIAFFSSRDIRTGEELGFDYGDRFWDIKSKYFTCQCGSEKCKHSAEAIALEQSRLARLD
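Readings reflect AlphaScreen signal from monomethyl-H3K9 antibody detection. HMT at 20 nM; substrate b-H3K9 500 nM; cofactor SAM 20 uM; 2 h RT reaction; compounds tested as titrations in qHTS with 15 min preincubation.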
JMJD2A Tudor inh: inhibitors of human JMJD2A Tudor domain | O75164 | AlphaScreen JMJD2A-Tudor / H3K4me3 peptide binding | Potency, µM (series often up to 114 µM), inactives show at the highest dose activity change, negative = inhibition, most hits filed as inhibitors | 4.4% of 390,000 active | AID 504339; note: % is set by controls: 0 for no effect and ±100 for the full control effect; nearly all actives have a fitted effect of over 50% in size
BAZ2B block: blocks human BAZ2B | 4.4% of 360,000 active | Potency, µM (doses to about 114 µM), for inactives: top-dose activity change, negative = inhibition, most hits filed as inhibitors | Q9UIF8 | AlphaScreen BAZ2B-H3K14Ac peptide displacement; note: % is set by controls: 0 for no effect and ±100 for the full control effect; nearly all actives have a fitted effect of over 60% in size
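Compounds, titrated to a top concentration of 110 uM, were incubated 30 min at room temperature with preformed BAZ2B/acetyl-K14 H3 peptide complex (50 nM each). Proximity signal was measured by AlphaScreen after 20 min with beads.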
Sfp PPTase inh: Sfp phosphopantetheinyl transferase inhibition; Q9F4F7; Biochemical Sfp PPTase activity, qHTS; Potency, µM, for inactives: largest response in the series, negative = inhibition, most hits filed as inhibitors; 3.5% of 310,000 active;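 note: the enzyme is Sfp with the accession as filed and its product quenches rhodamine fluorescence; 0% = enzyme reaction without inhibitor and -100% = no enzyme wells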
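Reaction rates are the 30-min fluorescence difference (ex 525, em 598 nm) in wells containing 15 nM Sfp, 5 uM rhodamine-CoA and 12.5 uM BHQ-2-YbbR at pH 7.6 with 10 mM MgCl2.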
HP1b chromo inh: blocks HP1-beta chromodomain binding to methylated histone tails; Potency, µM (doses to about 114 µM), for inactives: at the top dose activity change, negative = inhibition, hits mostly inhibitors; P83916; AID 540317; 0.56% of 390,000 active; AlphaScreen HP1-beta / biotin-H3K9me3 peptide binding; note: nearly all actives have a fitted effect of over 70% in size
Target sequence (P83916 whole entry, looked up): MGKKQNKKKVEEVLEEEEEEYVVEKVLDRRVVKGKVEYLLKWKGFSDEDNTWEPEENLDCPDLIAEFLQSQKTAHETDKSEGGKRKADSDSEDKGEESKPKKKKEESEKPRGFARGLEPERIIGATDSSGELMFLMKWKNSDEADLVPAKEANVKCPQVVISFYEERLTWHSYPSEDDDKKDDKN
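AlphaScreen: HP1-beta (50 nM) preformed 30 min with biotin-H3(1-18)K9me3 peptide (50 nM) in PBS pH 7.4, 0.01% Tween-20. Compound added for 30 min at RT, then streptavidin donor/nickel chelate acceptor beads (10 ug/mL) for 30 min.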
L3MBTL1 inh: blocks human L3MBTL1. Q9Y468. AlphaScreen L3MBTL1–H3K9me1 peptide binding. Potency, µM (doses to about 57.1 µM), for inactives: at the top dose activity, negative = inhibition, usual class: inhibitors. 0.66% of 230,000 active; note: % is set by controls: 0 for no effect and ±100 for the full control effect; nearly all actives have a fitted effect of over 60% in size
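L3MBTL1 (50 nM) pre-complexed 30 min with biotinylated H3(1-15)K9me1 peptide (75 nM), then compounds added for 30 min at room temperature; AlphaScreen streptavidin donor/nickel chelate acceptor beads (10 ug/mL final) read after 30 min dark incubation.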
Starred values were filed as active, the others as inactive; [ ] = dose if it differs, or a comment. Calls come from the whole dose curve; as a rule, active = well fitted curve in the direction sought with a large enough effect; inconclusive = small, poorly fitted or top-dose-only effect, or another doubt; inactive = no such curve, though single readings can be large; an effect the other way counts as inactive or inconclusive. Potency is the fitted concentration of half-maximal effect.

What do the screens show for `CCN(CC(=O)Nc1ccccc1C(F)(F)F)C(=O)/C=C/c1ccc(Cl)c([N+](=O)[O-])c1`?
G9a inh: 18µM*; JMJD2A Tudor inh: -14%; BAZ2B block: -5%; HP1b chromo inh: 20%; L3MBTL1 inh: 3%

What do the screens show for `COc1ccc(NC(=O)CSC2=Nc3ccccc3C3=NC(CC(=O)NCc4ccc(F)cc4)C(=O)N23)cc1` (stereo unspecified)?
G9a inh: -13%[59 µM]; JMJD2A Tudor inh: -31%; BAZ2B block: -14%; HP1b chromo inh: 27%

What do the screens show for `C/C(=N\NC(=O)c1cccnc1)c1nnn(-c2nonc2N)c1C`?
G9a inh: 50µM*; JMJD2A Tudor inh: -17%; BAZ2B block: -11%; Sfp PPTase inh: 6%; HP1b chromo inh: 75%; L3MBTL1 inh: 22%

Results for CC(=O)N[C@H](C(=O)N[C@@H](C)C(=O)N[C@H](C#N)CC(=O)O)C(C)C ?
G9a inh: 4%[12.7 µM]; BAZ2B block: 1%; L3MBTL1 inh: -1%

How did CCCc1cc(=O)oc2c3c(ccc12)OCN(Cc1ccc(OC)cc1)C3 do in these assays?
G9a inh: -7%[59 µM]; JMJD2A Tudor inh: -25%; BAZ2B block: 0%; HP1b chromo inh: 10%

Results for Cc1nc2ccc(NC(=O)CSc3nnc(C)s3)cc2[nH]1 ?
G9a inh: 40µM*; JMJD2A Tudor inh: -14%; BAZ2B block: 0%; Sfp PPTase inh: 4%; HP1b chromo inh: 21%

How did CC(=O)N1CCc2c(sc3c2c(=O)n(-c2ccccc2)c(=O)n3Cc2cccc(C(F)(F)F)c2)C1 do in these assays?
G9a inh: 17%[59 µM]; JMJD2A Tudor inh: -23%; BAZ2B block: 1%; HP1b chromo inh: 36%

How did CC(C)(C)C(=O)Nc1ccc2nc(SCCOc3ccccc3Cl)sc2c1 do in these assays?
G9a inh: 48%[59 µM]; JMJD2A Tudor inh: 14%; BAZ2B block: 1%; HP1b chromo inh: 99%

How did Cc1coc2c1c(C)cc1oc(=O)cc(C)c12 do in these assays?
G9a inh: -5%[59 µM]; JMJD2A Tudor inh: -9%; BAZ2B block: 0%; HP1b chromo inh: 23%

How did Cc1ccccc1-c1cc(NCCN2CCOCC2)ncn1 do in these assays?
G9a inh: -32%[0.501 µM]; Sfp PPTase inh: 18%

Results for COc1ccc2c(c1)sc1nc(-c3ccccc3)cn12 ?
G9a inh: 6%[12.7 µM]; JMJD2A Tudor inh: -5%; BAZ2B block: -11%; Sfp PPTase inh: 50µM*; HP1b chromo inh: 36%; L3MBTL1 inh: -7%

What do the screens show for `CCOc1ccccc1C(=O)N(Cc1ccc(N(C)C)cc1)Cc1ccco1`?
G9a inh: 20µM*; JMJD2A Tudor inh: 25µM*; BAZ2B block: 35µM*; HP1b chromo inh: inconclusive

What do the screens show for `Clc1cc2cccnc2c2ncccc12`?
G9a inh: inconclusive; JMJD2A Tudor inh: -7%; BAZ2B block: 3.5µM*; HP1b chromo inh: 22%; L3MBTL1 inh: 10µM*

Results for CCOC(=O)CNC(=O)CSc1nnc(-c2ccccc2)c(-c2ccccc2)n1 ?
G9a inh: 8%; JMJD2A Tudor inh: -8%; BAZ2B block: -30%; Sfp PPTase inh: 12%; HP1b chromo inh: 24%; L3MBTL1 inh: -5%

How did Cc1ccc(OCC(=O)Nc2nc(-c3ccccn3)cs2)c(C)c1 do in these assays?
G9a inh: 40µM*; JMJD2A Tudor inh: -27%; BAZ2B block: 3%; HP1b chromo inh: -9%; L3MBTL1 inh: -13%

How did NNC(=O)c1ccc2c(c1)S(=O)(=O)NNC2=O do in these assays?
G9a inh: 11µM*; JMJD2A Tudor inh: 28µM*; BAZ2B block: -32%; Sfp PPTase inh: -5%; HP1b chromo inh: 77%; L3MBTL1 inh: 11%

Results for COc1ccccc1OCc1nnc(SCC(=O)N2CCCCC2)n1-c1ccccc1 ?
G9a inh: -20%[59 µM]; JMJD2A Tudor inh: 2%; BAZ2B block: 2%; Sfp PPTase inh: 15%; HP1b chromo inh: 40%; L3MBTL1 inh: 4%

What do the screens show for `COC(=O)c1c(-c2cccs2)csc1NC(=O)c1ccc(OC)c(OC)c1`?
G9a inh: 2.8µM*; JMJD2A Tudor inh: -33%; BAZ2B block: -27%; HP1b chromo inh: inconclusive

Results for COc1ccc2nc(N3CCN(C(=O)c4ccco4)CC3)sc2c1 ?
G9a inh: -29%[59 µM]; JMJD2A Tudor inh: -9%; BAZ2B block: -18%; HP1b chromo inh: 28%

How did CC(C)C[C@@H](CNCC(=O)[C@H](Cc1ccccc1)NC(=O)c1[nH]cnc1C(=O)N[C@@H](C)CN)NC(=O)c1nc[nH]c1C(=O)N[C@@H](CC(=O)O)C(=O)O do in these assays?
JMJD2A Tudor inh: inconclusive; HP1b chromo inh: 55%

How did O=C(Nc1ccccc1)c1sccc1Oc1ccc([N+](=O)[O-])cc1F do in these assays?
G9a inh: 28µM*; JMJD2A Tudor inh: inconclusive; BAZ2B block: 25µM*; Sfp PPTase inh: -12%; HP1b chromo inh: -9%; L3MBTL1 inh: inconclusive

Results for CCOC(=O)Cn1c(=O)oc2cc(S(=O)(=O)Nc3ccc(N(CC)CC)cc3C)ccc21 ?
G9a inh: 40µM*; JMJD2A Tudor inh: inconclusive; BAZ2B block: inconclusive; Sfp PPTase inh: 9%; HP1b chromo inh: 0%

What do the screens show for `Cc1ccc2sc(NNC(=O)c3cc(-c4cccs4)nc4ccccc34)nc2c1C`?
G9a inh: 32µM*; BAZ2B block: 5%; Sfp PPTase inh: -19%; L3MBTL1 inh: -9%

What do the screens show for `CCOC(=O)c1c(-c2ccccc2)csc1NC(=O)c1ccc(S(=O)(=O)N2CC(C)OC(C)C2)cc1` (stereo unspecified)?
G9a inh: 7%; JMJD2A Tudor inh: -1%; BAZ2B block: 4%; Sfp PPTase inh: 0%; HP1b chromo inh: 36%; L3MBTL1 inh: 4%

Results for Cc1ccc(O)c(C2=NNC(c3ccc(Cl)cc3)C2)c1 (stereo unspecified) ?
JMJD2A Tudor inh: -34%; BAZ2B block: inconclusive; Sfp PPTase inh: 14%; HP1b chromo inh: 33%; L3MBTL1 inh: -13%

Results for Cc1c(C(=O)N2CCN(S(=O)(=O)c3ccc(F)cc3)CC2)oc2ccccc12 ?
G9a inh: 50µM*; JMJD2A Tudor inh: -15%; BAZ2B block: 0%; HP1b chromo inh: 17%; L3MBTL1 inh: 0%
